Laboratory results reported in PubChem BioAssay (Tox21).
Inconclusive results are not listed. Where a call stands in place of a potency, no number is given. The source made the active and inactive calls. Unless noted, calls follow the shape of the dose curve; as a rule, active = well fitted curve in the direction sought with a large enough effect in the repeat runs; inconclusive = weak or mixed curves; inactive = no such curve, though single readings can be large; an effect the other way counts as inactive or inconclusive.

Experiments:
[1] = qHTS assay to identify small molecule agonists of the sonic hedgehog signaling (Shh) pathway (AID 1259368; calls by dose curve;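 also: NIH/3T3-derived 3T3Gli1-Luc cells carrying a stable Gli1-driven firefly luciferase reporter; series mostly up to about 92 µM; nearly all actives have a fitted effect of over 15% in size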)
In short: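 Stable NIH/3T3 Gli1-Luc reporter clone; 24 hr cpd exposure after a 4 hr settling period; luminescence endpoint.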

[2] = qHTS assay to identify small molecule antagonists of the sonic hedgehog signaling (Shh) pathway (AID 1259369; calls by dose curve; also: nearly all actives have a fitted effect of over 45% in size; also: potency is read from the fitted curve at half-maximal effect)
In short: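 Gli1 transcriptional reporter (firefly Luc) in NIH/3T3 background, conditioned-medium activated. 24hr exposure, luminescence endpoint.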

[3] = qHTS assay to identify small molecule agonists of the androgen receptor (AR) signaling pathway in the presence of an antagonist - cell viability counter screen (AID 1259379);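 also: MDA-kb2 human breast cancer cells carrying an MMTV luciferase reporter; series mostly up to about 92 µM; nearly all actives have a fitted effect of over 25% in size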
In short: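 Counter screen for cell viability run in parallel with the AR agonist-mode luciferase assay. MDA-kb2 cells were co-treated with nilutamide (3.0uM final) and compounds, then incubated 16 hr at 37C, and CellTiter-Fluor fluorescence was measured.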

[4] = qHTS assay to identify small molecule agonists of the estrogen receptor beta (ER-beta) signaling pathway - cell viability counter screen (AID 1259380); also: nearly all actives have a fitted effect of over 30% in size; also: potency is read from the fitted curve at half-maximal effect
In short: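 In this qHTS counter screen, HEK293T cells carrying an ER-beta/UAS beta-lactamase reporter, grown in 2% charcoal-stripped FBS, received compound for 16 hr; ATP-based CellTiter-Glo luminescence was then read after 30 min at room temperature.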

[5] = biological target: Androgen receptor (Homo sapiens) (UniProt P10275); experiment: qHTS assay to identify small molecule agonists of the androgen receptor (AR) signaling pathway in the presence of an antagonist (AID 1259381; calls by dose curve; also: nearly all actives have a fitted effect of over 15% in size)
Chain of Androgen receptor (Homo sapiens) (P10275 whole entry, looked up): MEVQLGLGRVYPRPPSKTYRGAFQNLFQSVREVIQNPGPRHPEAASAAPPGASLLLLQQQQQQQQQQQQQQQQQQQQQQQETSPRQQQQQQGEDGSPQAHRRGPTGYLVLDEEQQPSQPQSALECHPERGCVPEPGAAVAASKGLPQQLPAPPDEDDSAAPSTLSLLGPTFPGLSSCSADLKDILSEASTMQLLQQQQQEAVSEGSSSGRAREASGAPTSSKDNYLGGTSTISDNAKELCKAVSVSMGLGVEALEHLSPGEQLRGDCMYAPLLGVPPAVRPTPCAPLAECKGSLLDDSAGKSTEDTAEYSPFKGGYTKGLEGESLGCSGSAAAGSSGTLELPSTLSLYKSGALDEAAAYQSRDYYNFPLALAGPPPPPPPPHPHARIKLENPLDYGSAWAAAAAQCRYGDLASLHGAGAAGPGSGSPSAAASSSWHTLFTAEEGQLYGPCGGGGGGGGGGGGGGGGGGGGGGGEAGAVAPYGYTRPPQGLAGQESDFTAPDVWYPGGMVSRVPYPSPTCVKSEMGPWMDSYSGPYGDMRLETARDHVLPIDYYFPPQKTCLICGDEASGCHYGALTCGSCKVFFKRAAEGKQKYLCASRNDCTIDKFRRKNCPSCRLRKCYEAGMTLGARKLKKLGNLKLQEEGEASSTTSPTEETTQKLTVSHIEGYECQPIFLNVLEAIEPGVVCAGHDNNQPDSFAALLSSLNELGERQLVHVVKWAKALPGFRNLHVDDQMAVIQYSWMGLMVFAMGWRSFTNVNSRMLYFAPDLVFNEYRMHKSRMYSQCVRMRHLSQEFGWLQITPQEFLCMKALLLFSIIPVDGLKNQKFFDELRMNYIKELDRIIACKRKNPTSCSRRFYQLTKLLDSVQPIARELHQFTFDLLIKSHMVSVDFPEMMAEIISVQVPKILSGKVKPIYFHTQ
In short: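 AR antagonist background: nilutamide 3.0uM final. Cell line: MDA-kb2, MMTV-driven luciferase, responsive to both AR and GR. Exposure 16hr, 37C, no CO2; ONE-Glo luminescence.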

[6] = qHTS assay to identify small molecule agonists or antagonists of the thyroid stimulating hormone receptor (TSHR) signaling pathway - wild type cell line counter screen (AID 1259384; calls by dose curve)
In short: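 Wild-type HEK293 cells were plated 18 h at 37 C/5% CO2, pin-dosed with compound plus Ro20-1724 medium, held 30 min at room temperature, then given cAMP-d2 and anti-cAMP-cryptate; fluorescence was read after 1 h. Fifteen concentrations, triplicate.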

[7] = biological target: Thyrotropin receptor (Homo sapiens) (UniProt P16473); experiment: qHTS assay to identify small molecule antagonists of the thyroid stimulating hormone receptor (TSHR) signaling pathway (AID 1259385; calls by dose curve; also: nearly all actives have a fitted effect of over 20% in size)
Chain of Thyrotropin receptor (Homo sapiens) (P16473 whole entry, looked up): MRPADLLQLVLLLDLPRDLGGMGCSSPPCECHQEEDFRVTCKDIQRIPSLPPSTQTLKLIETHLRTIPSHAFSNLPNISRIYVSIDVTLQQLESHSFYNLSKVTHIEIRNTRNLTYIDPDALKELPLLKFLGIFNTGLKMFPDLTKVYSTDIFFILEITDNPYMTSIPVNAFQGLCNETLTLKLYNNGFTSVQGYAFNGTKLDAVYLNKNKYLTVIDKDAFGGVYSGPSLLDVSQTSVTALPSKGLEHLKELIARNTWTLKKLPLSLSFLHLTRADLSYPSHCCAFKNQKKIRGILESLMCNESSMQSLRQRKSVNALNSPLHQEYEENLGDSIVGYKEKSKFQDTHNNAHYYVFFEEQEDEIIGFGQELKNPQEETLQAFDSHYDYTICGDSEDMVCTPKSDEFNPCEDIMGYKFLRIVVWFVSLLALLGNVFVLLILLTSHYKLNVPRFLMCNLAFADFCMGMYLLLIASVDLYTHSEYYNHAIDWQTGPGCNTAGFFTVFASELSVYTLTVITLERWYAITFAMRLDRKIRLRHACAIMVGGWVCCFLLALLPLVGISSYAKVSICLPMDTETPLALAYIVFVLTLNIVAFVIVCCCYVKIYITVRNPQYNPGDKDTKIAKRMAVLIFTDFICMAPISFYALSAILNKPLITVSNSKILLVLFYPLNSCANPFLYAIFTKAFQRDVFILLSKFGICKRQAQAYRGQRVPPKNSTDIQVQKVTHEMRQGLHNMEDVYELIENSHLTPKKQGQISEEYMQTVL
In short: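 TSHR-HEK293 cells were plated and held 18 h at 37C/5% CO2, then given compound plus Ro20-1724 and stimulated with TSH at 1.5 ng/mL final. After 30 min at room temperature, cAMP was detected with cAMP-d2/anti-cAMP-cryptate (1 h) by fluorescence.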

[8] = biological target: Progesterone receptor (Homo sapiens) (UniProt P06401); experiment: qHTS assay to identify small molecule agonists of the progesterone receptor (PR) signaling pathway (AID 1346784; calls by dose curve; also: nearly all actives have a fitted effect of over 30% in size)
Chain of Progesterone receptor (Homo sapiens) (P06401 whole entry, looked up): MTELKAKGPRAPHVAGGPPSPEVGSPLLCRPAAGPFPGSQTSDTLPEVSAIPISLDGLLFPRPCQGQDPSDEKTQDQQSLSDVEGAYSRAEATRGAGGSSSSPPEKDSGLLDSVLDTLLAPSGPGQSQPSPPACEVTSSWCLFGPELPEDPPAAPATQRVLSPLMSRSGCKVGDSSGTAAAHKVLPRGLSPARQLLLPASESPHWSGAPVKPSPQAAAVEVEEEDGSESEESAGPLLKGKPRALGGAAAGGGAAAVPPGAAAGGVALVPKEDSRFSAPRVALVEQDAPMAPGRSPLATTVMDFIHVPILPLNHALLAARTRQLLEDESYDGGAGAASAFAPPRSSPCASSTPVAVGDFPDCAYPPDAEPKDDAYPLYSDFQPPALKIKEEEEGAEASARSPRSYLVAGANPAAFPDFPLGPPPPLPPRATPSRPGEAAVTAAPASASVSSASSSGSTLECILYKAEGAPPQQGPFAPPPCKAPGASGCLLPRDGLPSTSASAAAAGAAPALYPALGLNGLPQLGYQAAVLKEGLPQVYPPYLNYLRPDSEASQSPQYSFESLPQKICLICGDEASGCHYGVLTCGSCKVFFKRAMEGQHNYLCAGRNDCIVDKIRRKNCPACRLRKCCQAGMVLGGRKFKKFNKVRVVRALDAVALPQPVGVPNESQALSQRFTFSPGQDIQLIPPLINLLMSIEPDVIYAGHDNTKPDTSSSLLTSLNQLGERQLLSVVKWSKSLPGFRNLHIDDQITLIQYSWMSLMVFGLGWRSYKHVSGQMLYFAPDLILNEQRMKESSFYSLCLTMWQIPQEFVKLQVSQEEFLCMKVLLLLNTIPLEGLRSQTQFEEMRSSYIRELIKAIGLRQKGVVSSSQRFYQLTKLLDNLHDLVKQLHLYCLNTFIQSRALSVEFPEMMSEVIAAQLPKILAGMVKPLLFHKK
In short: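 Cells (PR-UAS-bla HEK 293T, GripTite) were plated in assay medium containing 2% charcoal-stripped FBS and incubated 6 hr. Test compounds in DMSO were added for 16 hr at 37C. FRET substrate was then loaded for 2 hr at room temperature before fluorescence reading.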

[9] = biological target: Progesterone receptor (Homo sapiens) (UniProt P06401); experiment: qHTS assay to identify small molecule antagonists of the progesterone receptor (PR) signaling pathway (AID 1346795; active = well fitted inhibition curve with a large enough effect in the signal ratio in the repeat runs, not every such curve was filed as active; the % refers to the signal ratio; also: potency is read from the fitted curve at half-maximal effect)
In short: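 Antagonist mode: compounds tested against 1 nM (final) promegestone stimulation in HEK293T cells expressing PR-UAS-bla reporter, 16 hr at 37C, 5% CO2; beta-lactamase activity detected via B/G FRET substrate after 2 hr at room temperature.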

[10] = qHTS assay to identify small molecule agonists of the progesterone receptor (PR) signaling pathway - cell viability counter screen (AID 1346799; calls by dose curve; also: nearly all actives have a fitted effect of over 45% in size)
In short: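 Cells (PR-UAS-bla HEK293T) are plated at 3,000/well in 2% charcoal-stripped FBS medium, rested 6 hr, dosed and incubated 16 hr at 37C. CellTiter-Glo is then added and luminescence measured after 30 min at room temperature.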

[11] = qHTS assay to identify small molecule antagonists of the TGF-beta/Smad signaling pathway - cell viability counter screen (AID 1346824); also: nearly all actives have a fitted effect of over 50% in size
In short: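 SBE-bla HEK 293T cells were plated overnight at 37 C, then given compounds in DMSO plus TGF-beta1 (added as 0.25 ng/mL solution) for 5 hr. After the bla read, CellTiter-Glo was added to the same wells and luminescence read after 30 min at room temperature.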

[12] = qHTS assay to identify small molecule agonists of the TGF-beta/Smad signaling pathway (AID 1346859; active = well fitted activation curve with a large enough effect in the signal ratio in the repeat runs, not every such curve was filed as active; the % refers to the signal ratio; also: series mostly up to about 77 µM)
In short: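 Reporter line: HEK 293T with stably integrated SBE-controlled beta-lactamase. Compound exposure lasts 5 hr at 37 C and 5% CO2; substrate loading follows for 2 hr at room temperature, with emission read at 460 and 530 nm.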

[13] = qHTS assay to identify small molecule antagonists of the estrogen receptor beta (ER-beta) signaling pathway - cell viability counter screen (AID 1259382); also: series mostly up to about 92 µM; nearly all actives have a fitted effect of over 55% in size
In short: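 HEK293T ER-beta-UAS-bla, 2% charcoal-stripped FBS; compounds + 1nM E2 16 hr 37C; CellTiter-Glo luminescence, 30 min RT.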

[14] = biological target: Estrogen receptor (Homo sapiens) (UniProt P03372); experiment: qHTS assay to identify small molecule agonists of the estrogen receptor alpha (ER-alpha) signaling pathway in the presence of an antagonist (AID 1259383; calls by dose curve; also: top concentration of the series differs between compounds; nearly all actives have a fitted effect of over 15% in size)
Chain of Estrogen receptor (Homo sapiens) (P03372 whole entry, looked up): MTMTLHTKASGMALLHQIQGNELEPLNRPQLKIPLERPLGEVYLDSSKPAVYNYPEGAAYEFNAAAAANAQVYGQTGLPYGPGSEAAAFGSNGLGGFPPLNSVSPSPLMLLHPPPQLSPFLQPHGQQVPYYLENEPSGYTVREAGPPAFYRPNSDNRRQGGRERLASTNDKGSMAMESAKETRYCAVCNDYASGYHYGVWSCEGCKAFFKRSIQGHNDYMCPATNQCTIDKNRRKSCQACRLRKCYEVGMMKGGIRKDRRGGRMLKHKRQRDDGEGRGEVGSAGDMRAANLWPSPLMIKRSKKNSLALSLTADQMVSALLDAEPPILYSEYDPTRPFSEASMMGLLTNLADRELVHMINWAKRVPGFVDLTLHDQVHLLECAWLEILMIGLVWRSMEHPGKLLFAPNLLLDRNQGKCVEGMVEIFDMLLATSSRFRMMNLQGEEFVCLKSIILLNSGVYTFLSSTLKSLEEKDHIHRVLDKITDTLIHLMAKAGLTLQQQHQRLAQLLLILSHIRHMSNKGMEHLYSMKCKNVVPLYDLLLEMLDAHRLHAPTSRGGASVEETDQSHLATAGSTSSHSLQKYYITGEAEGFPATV
In short: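 ER-alpha agonism measured under antagonist challenge: 10.0nM ICI-182,780 (final) plus compound, 15 concentrations, 22hr, VM7Luc4E2 ERE-luciferase cells. Read by luminescence.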

[15] = qHTS assay to identify small molecule agonists of the estrogen receptor alpha (ER-alpha) signaling pathway in the presence of an antagonist - cell viability counter screen (AID 1259386);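 also: series mostly up to about 92 µM; cells exposed to compounds for 22 h at 37 °C before the viability read; nearly all actives have a fitted effect of over 30% in size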
In short: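 Steps: 5-day stripped-FBS culture; seed and incubate 24hr; add ICI-182,780 (10.0nM final); pin 15-point compound titration; incubate 22hr at 37C; add CellTiter-Fluor at 21hr; read fluorescence.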

[16] = qHTS assay to identify small molecule antagonists of the progesterone receptor (PR) signaling pathway - cell viability counter screen (AID 1346798); also: series mostly up to about 92 µM; nearly all actives have a fitted effect of over 50% in size
In short: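 Counter screen for cytotoxicity: viability of PR-UAS-bla HEK293T cells was measured with CellTiter-Glo luminescence following 16 hr compound exposure in the presence of R5020.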

[17] = qHTS assay to identify small molecule agonists of the TGF-beta/Smad signaling pathway - cell viability counter screen (AID 1346829); also: top concentration of the series differs between compounds; nearly all actives have a fitted effect of over 45% in size
In short: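 Tox21 qHTS format: SBE-bla HEK 293T cells treated with DMSO-dissolved compounds for 5 hr; CellTiter-Glo luminescence after 30 min at room temperature.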

[18] = biological target: Thyrotropin-releasing hormone receptor (Homo sapiens) (UniProt P34981); experiment: qHTS assay to identify small molecule antagonists of the thyrotropin-releasing hormone receptor (TRHR) signaling pathway (AID 1346877; active = well fitted inhibition curve with a large enough effect in the repeat runs, not every such curve was filed as active; also: series mostly up to about 51 µM)
Chain of Thyrotropin-releasing hormone receptor (Homo sapiens) (P34981 whole entry, looked up): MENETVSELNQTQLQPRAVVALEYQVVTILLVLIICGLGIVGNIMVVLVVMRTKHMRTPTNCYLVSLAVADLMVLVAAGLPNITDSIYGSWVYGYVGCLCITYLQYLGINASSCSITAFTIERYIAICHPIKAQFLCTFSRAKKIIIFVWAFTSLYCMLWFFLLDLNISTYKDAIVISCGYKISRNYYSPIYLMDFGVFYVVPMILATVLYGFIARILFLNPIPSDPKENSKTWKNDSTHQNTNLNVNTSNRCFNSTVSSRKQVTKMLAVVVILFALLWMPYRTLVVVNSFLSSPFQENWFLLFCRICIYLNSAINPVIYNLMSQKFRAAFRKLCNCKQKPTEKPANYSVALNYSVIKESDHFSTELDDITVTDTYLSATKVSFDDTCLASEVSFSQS
In short: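 Human TRHR in HEK293 cells; inhibition of the intracellular calcium rise triggered by 1 nM TRH was followed by fluorescence over 3 min. Compounds were run at 15 concentrations, three replicates each.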

[19] = biological target: Estrogen receptor beta (Homo sapiens) (UniProt Q92731); experiment: qHTS assay to identify small molecule antagonists of the estrogen receptor beta (ER-beta) signaling pathway (AID 1259378; active = well fitted inhibition curve with a large enough effect in the signal ratio in the repeat runs, not every such curve was filed as active; the % refers to the signal ratio; also: potency is read from the fitted curve at half-maximal effect)
Chain of Estrogen receptor beta (Homo sapiens) (Q92731 whole entry, looked up): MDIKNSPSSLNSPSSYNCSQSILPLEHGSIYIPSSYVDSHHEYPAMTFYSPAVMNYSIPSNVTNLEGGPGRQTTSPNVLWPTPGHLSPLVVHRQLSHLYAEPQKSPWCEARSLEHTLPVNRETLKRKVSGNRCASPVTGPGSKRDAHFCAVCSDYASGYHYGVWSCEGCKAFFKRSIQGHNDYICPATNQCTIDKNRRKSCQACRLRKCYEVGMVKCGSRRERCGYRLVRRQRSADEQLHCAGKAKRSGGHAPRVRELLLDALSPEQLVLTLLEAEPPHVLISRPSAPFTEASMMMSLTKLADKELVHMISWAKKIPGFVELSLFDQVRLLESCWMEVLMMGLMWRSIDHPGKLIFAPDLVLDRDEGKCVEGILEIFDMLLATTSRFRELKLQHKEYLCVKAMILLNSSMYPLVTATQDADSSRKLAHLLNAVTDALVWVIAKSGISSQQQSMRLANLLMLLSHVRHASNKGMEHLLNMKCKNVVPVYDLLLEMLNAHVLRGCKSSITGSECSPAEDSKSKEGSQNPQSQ
In short: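 ER-beta-UAS-bla HEK293T (GripTite) cells in 2% charcoal-stripped FBS medium were preincubated 6 hr at 37C, dosed with compound, then stimulated with 1 nM E2 (final) for 16 hr; beta-lactamase reporter read by B/G FRET fluorescence after 2 hr substrate loading.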

Row | Structure (SMILES) | Potency [1] | Potency [2] | Potency [3] | Potency [4] | Potency [5] | outcome [6] | Potency [7] | Potency [8] | Potency [9] | Potency [10] | outcome [11] | outcome [12] | Potency [13] | Potency [14] | Potency [15] | Potency [16] | outcome [17] | outcome [18] | Potency [19]
1 | O=C(O)c1ccccc1NCCc1ccccc1 | inactive | inactive | inactive | inactive | inactive | inactive | inactive | inactive | inactive | inactive | inactive | inactive | – | – | – | – | – | – | –
2 | C/C(=N/NC(=O)c1ccncc1)C(=O)O | inactive | inactive | inactive | inactive | inactive | inactive | inactive | – | inactive | inactive | inactive | inactive | inactive | inactive | inactive | inactive | inactive | – | –
3 | CCCCC(=O)O[C@]1(C(=O)CO)CC[C@H]2[C@@H]3CCC4=CC(=O)CC[C@]4(C)[C@H]3[C@@H](O)C[C@@]21C | inactive | inactive | inactive | inactive | – | inactive | – | – | inactive | inactive | inactive | inactive | inactive | inactive | – | inactive | inactive | inactive | –
4 | COc1cc2ncnc(Nc3ccc(F)c(Cl)c3)c2cc1OCCCN1CCOCC1 | inactive | 15 µM (active) | – | 6.68 µM (active) | inactive | inactive | inactive | – | 21.1 µM (active) | – | inactive | inactive | – | inactive | inactive | – | inactive | – | 7.5 µM (active)
5 | C[Si]1(C)O[Si](C)(C)O[Si](C)(C)O1 | inactive | inactive | inactive | inactive | inactive | – | inactive | inactive | inactive | inactive | – | inactive | – | – | inactive | inactive | inactive | inactive | –
6 | Nc1c(I)cc(I)c(C(=O)N(CCC(=O)O)c2ccccc2)c1I | inactive | inactive | inactive | inactive | inactive | – | – | – | inactive | inactive | inactive | inactive | inactive | – | inactive | inactive | inactive | inactive | –
7 | OCC1CC=CCC1 (centres undefined) | inactive | inactive | inactive | inactive | inactive | inactive | inactive | inactive | inactive | inactive | inactive | inactive | – | – | inactive | inactive | inactive | – | –
8 | COC(=O)c1cc(S(N)(=O)=O)ccc1OC | inactive | inactive | inactive | inactive | inactive | – | – | inactive | inactive | inactive | inactive | inactive | – | inactive | inactive | inactive | inactive | – | –
9 | CC1=NN(c2ccc(C(=O)O)cc2)C(=O)C1 | inactive | inactive | inactive | inactive | inactive | – | – | inactive | inactive | inactive | inactive | inactive | inactive | – | inactive | inactive | inactive | inactive | –
10 | c1ccc(COCc2ccccc2)cc1 | inactive | inactive | inactive | inactive | – | inactive | – | inactive | inactive | inactive | inactive | inactive | inactive | inactive | inactive | inactive | inactive | – | –
11 | CCCCCCCC/C=C\CCCCCCCC(=O)OC | inactive | inactive | inactive | inactive | – | – | inactive | inactive | inactive | inactive | inactive | inactive | inactive | – | inactive | – | inactive | – | inactive
12 | C[N+](C)(C)CCOC(N)=O | inactive | inactive | inactive | inactive | inactive | inactive | inactive | inactive | inactive | inactive | inactive | inactive | inactive | – | inactive | inactive | inactive | inactive | –
13 | CCCCCCOC(=O)CCCCCCCC(=O)OCCCCCC | inactive | inactive | inactive | inactive | – | inactive | inactive | inactive | inactive | inactive | inactive | inactive | inactive | – | inactive | inactive | inactive | inactive | –
14 | COCC(O)CO (centres undefined) | inactive | inactive | inactive | inactive | – | – | – | inactive | inactive | inactive | inactive | inactive | inactive | inactive | inactive | inactive | inactive | inactive | –
15 | CC(=O)CC(c1ccc([N+](=O)[O-])cc1)c1c(O)c2ccccc2oc1=O (centres undefined) | inactive | inactive | inactive | inactive | – | inactive | – | inactive | inactive | inactive | inactive | inactive | inactive | inactive | inactive | inactive | inactive | – | –
16 | CCC(C)(C)C1CCC(O)CC1 (centres undefined) | inactive | inactive | inactive | inactive | – | – | inactive | inactive | – | inactive | inactive | inactive | inactive | inactive | inactive | inactive | inactive | – | –
17 | CCN(Cc1cccc(S(=O)(=O)O)c1)c1ccc(C(=C2C=CC(=[N+](CC)Cc3cccc(S(=O)(=O)[O-])c3)C=C2)c2ccccc2)cc1 | inactive | inactive | inactive | inactive | – | inactive | inactive | inactive | inactive | inactive | inactive | inactive | inactive | inactive | inactive | inactive | – | inactive | –
